These results are taken from PubChem BioAssay (NCI).

This is part of a sample that, as a whole, favours compounds with a hit. Of some 83,000 tested, about 20% had one in any assay.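 Values shown are percent growth following 48 h exposure of cells in 96-well plates to a single concentration of compound; below 10 was considered active.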 The source made the active and inactive calls.

For this experiment, the system named is CAKI-1 renal. Description: NCI-60 one-dose screen, 48 h (100 = growth as untreated, 0 = no growth, -100 = all killed). The conditions noted are these: 10 µM unless noted.
Regarding `Cc1cc(C)c(S(=O)(=O)N2CCN(c3cc4c(cc3F)c(=O)c(C(=O)O)cn4C3CC3)CC2)c(C)c1`, the growth was 67.1% (inactive). Next, `CCn1cc(C(=O)O)c(=O)c2cc(F)c(N3CCN(S(=O)(=O)c4ccc(OC)c(OC)c4)CC3)cc21`: 99% (inactive); `Cc1ccc(S(=O)(=O)OCC(=O)Nc2ccc(C(=O)O)c(O)c2)cc1`: 102% (inactive).

Regarding `O=S(=O)(c1ccccc1)n1ccc(-c2ccc3c(c2)CCO3)n1`, the growth was 75.3% (inactive). Next, `Clc1ccc(-c2nc(-c3ccco3)cn3ccnc23)cc1`: 50.2% (inactive); `CCn1cc(C(=O)O)c(=O)c2cc(F)c(N3CCN(S(=O)(=O)c4cccc5ccccc45)CC3)cc21`: 0.945% (active). Next, `O=P([O-])(O)OP(=O)([O-])O.[NH-][C@H]1CCCC[C@@H]1[NH-].[OH-].[OH-].[Pt+4]`: 94.8% (inactive); `O=C(CC(O)c1ccncc1)c1ccccc1` (centres undefined): 86.2% (inactive); `O=c1oc2c([nH]c3ccc4ccccc4c32)c2ccccc12`: 109% (inactive). In the case of `Nc1c(C(=O)Nc2ccccc2)sc2nc3c(cc12)CCC3` it was 81.5% (inactive); in that of `COc1ccc(C2CC(c3cccs3)=NN2c2ccc(S(=O)(=O)NC(=O)NCc3cccc(OC)c3)cc2)cc1` (centres undefined), 94.7% (inactive); in that of `COc1cc(NC(=O)CSc2nc3ccc(C)cc3c(=O)n2-c2ccccc2)cc(OC)c1OC`, 88.4% (inactive). With `Cc1ccc(S(=O)(=O)OC2COCOC2C(OS(=O)(=O)c2ccc(C)cc2)C2OCOCC2OS(=O)(=O)c2ccc(C)cc2)cc1` (centres undefined), the growth is 105% (inactive). Next, `CC(=O)Nc1ccc(S(=O)(=O)N2C(=O)CCC2C(=O)Nc2ccc(Br)cc2)cc1` (centres undefined): 32.3% (inactive); `O=C(O)c1ccc(-n2c(=O)c3ccccc3c3ccccc3c2=O)cc1`: 101% (inactive). In the case of `CS(=O)(=O)N(c1cc(-c2ccc3ncnc(Nc4cccc(Cl)c4)c3c2)cnc1Cl)S(C)(=O)=O` it was 6.68% (active). Next, `CN(C)c1ncc(-c2ccc(C(F)(F)F)cc2)c(NC2CCCCCC2)n1`: 85.5% (inactive); `O=S(=O)(NCCNc1cc(-c2cn(-c3ccccc3)nc2-c2ccccc2)ccn1)c1cccc2ccccc12`: 49.8% (inactive). In the case of `CC/C=C\C[C@H](O)C/C=C1/C(=O)C(Cl)=C[C@@H]1C/C=C\CCCC(=O)O`, the growth was 79.1% (inactive). As for `CC[C@H](C)[C@@H]1NC(=O)[C@H]([C@@H](C)O)NC(=O)C(Cc2ccccc2)NC(=O)[C@@H]2CCCN2C(=O)C(C(C)C)NC(=O)C(Cc2ccccc2)NC(=O)CNC(=O)[C@@H]2CCCN2C1=O` (some centres undefined), the growth is 37.6% (inactive).

As to `O=C(Nc1cc(C(F)(F)F)cc(C(F)(F)F)c1)Nc1ccc(OCc2nnc(-c3ccc(Cl)cc3)o2)c(F)c1`, the growth was 4.76% (active).

Turning to `Oc1ccc(N=Cc2ccccc2)cc1`, the growth was 105% (inactive). Turning to `Nc1ccccc1C#C/C=C\C#Cc1cccc(O)c1`, the growth was 31.3% (inactive).

Regarding `CCn1cc(C(=O)O)c(=O)c2cc(F)c(N3CCN(S(=O)(=O)c4ccc(Cl)cc4Cl)CC3)cc21`, the growth is 4.75% (active). As to `COc1cc(CNC(=O)CSc2nc3ccccc3c(=O)n2Cc2cc(OC)c(OC)c(OC)c2)cc(OC)c1OC`, the growth was 98.5% (inactive). In the case of `COc1cc(CCn2nnc3c(NCCCCO)ncnc32)cc(OC)c1` it was 92.7% (inactive); in that of `C/C(=C\c1csc(C)n1)[C@@H]1C[C@@H]2O[C@]2(C)CCC[C@H](C)[C@H](O)[C@@H](C)C(=O)C(C)(C)[C@@H](O)CC(=O)N1`, -88.4% (active); in that of `COc1ccc(S(=O)(=O)N2CCN(c3cc4c(cc3F)c(=O)c(C(=O)O)cn4C3CC3)CC2)c(OC)c1`, 81.8% (inactive). Next, `CC[C@]1(O)C[C@@H]2CN(Cc3c([nH]c4ccccc34)[C@@](C(=O)OC)(c3cc4c(cc3OC)N(C)[C@H]3[C@@](O)(C(=O)OC)[C@H](OC(C)=O)[C@]5(CC)[C@@H]6C[C@@H]6CN6CC[C@]43[C@@H]65)C2)C1`: 50.6% (inactive); `COC1=CC(c2ccc[nH]2)=N/C1=C\c1[nH]c(C)c(C(=O)CCCCC(=O)Oc2ccc3c(c2)CCC2C3CC[C@]3(C)[C@@H](O)CC[C@@H]23)c1C` (some centres undefined): 25.7% (inactive). Next, `N#Cc1ncc(-c2ccc(F)c(F)c2F)c(NC2CCCCCC2)n1`: 79% (inactive); `O=C(O)c1cn(C2CC2)c2cc(N3CCN(S(=O)(=O)c4ccc(Cl)c(Cl)c4)CC3)c(F)cc2c1=O`: 3.06% (active). With `CCCCCCCCCCCCOB(OCCCCCCCCCCCC)OCCCCCCCCCCCC`, the growth was 104% (inactive). With `CNC(C)=O`, the growth was 96.2% (inactive).

As to `COc1cc2nc(N3CCC[C@@H](NC4=CC(=O)c5ccccc5C4=O)C3)nc(N)c2cc1OC`, the growth was 64.9% (inactive). Next, `COC(=O)[C@H]1[C@H](OC)[C@@H](OC(=O)/C=C/c2ccncc2)CC2CN3CCc4c([nH]c5cc(OC)ccc45)[C@@H]3C[C@@H]21` (some centres undefined): 53.3% (inactive); `Clc1nc(-c2cccnc2)nc2sc3c(c12)CCCCCC3`: 93.8% (inactive). As to `O=c1oc2cc(OS(=O)(=O)c3ccc(F)cc3)ccc2c2c1CCCCC2`, the growth is 86.7% (inactive). In the case of `CC(=O)C1CCC(C)=CC1=O` (centres undefined), the growth was 96.5% (inactive).
